# Measured values taken from the supplement of paper PMC12282887.
# ± gives the standard deviation of the averaged measurements.
# How the values were obtained:
# Experiment in all cases: promoter activity interaction Z-score (Lux/OD deviation from empty-vector control); higher = stronger promoter induction by the compound
# [1] = system: E. coli BW25113 acrABp lux reporter
# Procedure, shortened: (§1)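 Four 1:2 dilutions of each compound were tested in biological duplicates on E. coli BW25113 carrying low-copy luxCDABE promoter reporters, either wild type or deleted for one of three genes. Cultures of 40 µl LB Lennox in 384-well plates were kept at 37°C and read for OD600 and luminescence every 30 min for 12 h. Integration windows were 0–8 h for wild type and 1–9 h for deletion strains, and wells under 10% of the median growth value were discarded. The score is a Z-transformed residual of growth-normalised luminescence relative to a control fit.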
# [2] = system: E. coli BW25113 micFp lux reporter
# Procedure, shortened: as §1
# [3] = system: E. coli BW25113 ompFp lux reporter
# Procedure, shortened: as §1
# [4] = system: E. coli BW25113 robp lux reporter
# Procedure, shortened: as §1
# [5] = system: E. coli BW25113 soxSp lux reporter
# Procedure, shortened: as §1
# [6] = system: E. coli BW25113 tolCp lux reporter
# Procedure, shortened: as §1
# [7] = 6.9 µg/ml, genetic background: wild type
# [8] = 6.9 µg/ml, genetic background: ΔmarA
# [9] = 6.9 µg/ml, genetic background: Δrob
# [10] = 6.9 µg/ml, genetic background: ΔsoxS
# [11] = 13.8 µg/ml, genetic background: wild type
# [12] = 13.8 µg/ml, genetic background: ΔmarA
# [13] = 13.8 µg/ml, genetic background: Δrob
# [14] = 13.8 µg/ml, genetic background: ΔsoxS
# [15] = 27.5 µg/ml, genetic background: wild type
# [16] = 27.5 µg/ml, genetic background: ΔmarA
# [17] = 27.5 µg/ml, genetic background: Δrob
# [18] = 27.5 µg/ml, genetic background: ΔsoxS
# [19] = 55 µg/ml, genetic background: wild type
# [20] = 55 µg/ml, genetic background: ΔmarA
# [21] = 55 µg/ml, genetic background: Δrob
# [22] = 55 µg/ml, genetic background: ΔsoxS
smiles,measurement,setting,value
CCCC(=O)O [Butyrate],promoter activity interaction Z-score,[1]; [7],-0.186 ± 0.091
same,promoter activity interaction Z-score,[1]; [8],-0.105 ± 0.089
same,promoter activity interaction Z-score,[1]; [9],-0.0421 ± 0.058
same,promoter activity interaction Z-score,[1]; [10],0.455 ± 0.31
same,promoter activity interaction Z-score,[1]; [11],0.0203 ± 0.11
same,promoter activity interaction Z-score,[1]; [12],0.0848 ± 0.57
same,promoter activity interaction Z-score,[1]; [13],0.344 ± 0.08
same,promoter activity interaction Z-score,[1]; [14],-0.00445 ± 0.01
same,promoter activity interaction Z-score,[1]; [15],-0.32 ± 0.15
same,promoter activity interaction Z-score,[1]; [16],0.724 ± 0.18
same,promoter activity interaction Z-score,[1]; [17],-0.04 ± 0.27
same,promoter activity interaction Z-score,[1]; [18],0.471 ± 0.41
same,promoter activity interaction Z-score,[1]; [19],0.0224 ± 0.013
same,promoter activity interaction Z-score,[1]; [20],0.369 ± 0.73
same,promoter activity interaction Z-score,[1]; [21],0.3 ± 0.086
same,promoter activity interaction Z-score,[1]; [22],0.561 ± 1.1
same,promoter activity interaction Z-score,[2]; [7],-0.053 ± 0.54
same,promoter activity interaction Z-score,[2]; [8],-0.02 ± 0.084
same,promoter activity interaction Z-score,[2]; [9],0.0084 ± 0.082
same,promoter activity interaction Z-score,[2]; [10],-0.0289 ± 0.27
same,promoter activity interaction Z-score,[2]; [11],0.0525 ± 0.25
same,promoter activity interaction Z-score,[2]; [12],0.104 ± 0.01
same,promoter activity interaction Z-score,[2]; [13],-0.131 ± 0.024
same,promoter activity interaction Z-score,[2]; [14],0.104 ± 0.51
same,promoter activity interaction Z-score,[2]; [15],-0.317 ± 0.084
same,promoter activity interaction Z-score,[2]; [16],0.0463 ± 0.13
same,promoter activity interaction Z-score,[2]; [17],-0.0949 ± 0.063
same,promoter activity interaction Z-score,[2]; [18],0.336 ± 0.088
same,promoter activity interaction Z-score,[2]; [19],-0.235 ± 0.24
same,promoter activity interaction Z-score,[2]; [20],-0.118 ± 0.0028
same,promoter activity interaction Z-score,[2]; [21],-0.0628 ± 0.18
same,promoter activity interaction Z-score,[2]; [22],-0.082 ± 0.078
same,promoter activity interaction Z-score,[3]; [7],-0.311 ± 0.047
same,promoter activity interaction Z-score,[3]; [8],-0.076 ± 0.29
same,promoter activity interaction Z-score,[3]; [9],0.0244 ± 0.24
same,promoter activity interaction Z-score,[3]; [10],-0.0786 ± 0.12
same,promoter activity interaction Z-score,[3]; [11],-0.231 ± 0.022
same,promoter activity interaction Z-score,[3]; [12],0.259 ± 0.068
same,promoter activity interaction Z-score,[3]; [13],0.303 ± 0.041
same,promoter activity interaction Z-score,[3]; [14],0.34 ± 0.31
same,promoter activity interaction Z-score,[3]; [15],-0.53 ± 0.22
same,promoter activity interaction Z-score,[3]; [16],-0.0799 ± 0.19
same,promoter activity interaction Z-score,[3]; [17],0.0179 ± 0.31
same,promoter activity interaction Z-score,[3]; [18],0.623 ± 0.35
same,promoter activity interaction Z-score,[3]; [19],0.0627 ± 0.12
same,promoter activity interaction Z-score,[3]; [20],0.515 ± 0.0087
same,promoter activity interaction Z-score,[3]; [21],0.664 ± 0.45
same,promoter activity interaction Z-score,[3]; [22],0.842 ± 0.3
same,promoter activity interaction Z-score,[4]; [7],0.406 ± 0.012
same,promoter activity interaction Z-score,[4]; [8],-0.648 ± 0.21
same,promoter activity interaction Z-score,[4]; [9],0.484 ± 0.27
same,promoter activity interaction Z-score,[4]; [10],0.116 ± 0.23
same,promoter activity interaction Z-score,[4]; [11],0.00618 ± 0.49
same,promoter activity interaction Z-score,[4]; [12],0.268 ± 0.098
same,promoter activity interaction Z-score,[4]; [13],0.377 ± 0.92
same,promoter activity interaction Z-score,[4]; [14],0.84 ± 0.41
same,promoter activity interaction Z-score,[4]; [15],-0.708 ± 0.16
same,promoter activity interaction Z-score,[4]; [16],-0.0714 ± 0.84
same,promoter activity interaction Z-score,[4]; [17],-0.162 ± 0.23
same,promoter activity interaction Z-score,[4]; [18],0.234 ± 0.13
same,promoter activity interaction Z-score,[4]; [19],0.0368 ± 0.57
same,promoter activity interaction Z-score,[4]; [20],-0.0155 ± 0.33
same,promoter activity interaction Z-score,[4]; [21],0.391 ± 0.82
same,promoter activity interaction Z-score,[4]; [22],0.993 ± 0.59
same,promoter activity interaction Z-score,[5]; [7],0.0135 ± 0.086
same,promoter activity interaction Z-score,[5]; [8],0.215 ± 0.14
same,promoter activity interaction Z-score,[5]; [9],0.301 ± 0.047
same,promoter activity interaction Z-score,[5]; [10],0.31 ± 0.33
same,promoter activity interaction Z-score,[5]; [11],0.0512 ± 0.26
same,promoter activity interaction Z-score,[5]; [12],0.372 ± 0.21
same,promoter activity interaction Z-score,[5]; [13],0.172 ± 0.11
same,promoter activity interaction Z-score,[5]; [14],0.159 ± 0.19
same,promoter activity interaction Z-score,[5]; [15],0.00814 ± 0.044
same,promoter activity interaction Z-score,[5]; [16],0.223 ± 0.09
same,promoter activity interaction Z-score,[5]; [17],0.122 ± 0.097
same,promoter activity interaction Z-score,[5]; [18],0.33 ± 0.46
same,promoter activity interaction Z-score,[5]; [19],-0.104 ± 0.11
same,promoter activity interaction Z-score,[5]; [20],0.322 ± 0.006
same,promoter activity interaction Z-score,[5]; [21],0.0248 ± 0.034
same,promoter activity interaction Z-score,[5]; [22],0.334 ± 0.73
same,promoter activity interaction Z-score,[6]; [7],-0.319 ± 1.1
same,promoter activity interaction Z-score,[6]; [8],-0.0114 ± 0.66
same,promoter activity interaction Z-score,[6]; [9],-0.444 ± 0.1
same,promoter activity interaction Z-score,[6]; [10],-0.376 ± 0.46
same,promoter activity interaction Z-score,[6]; [11],-0.518 ± 0.94
same,promoter activity interaction Z-score,[6]; [12],-0.427 ± 0.69
same,promoter activity interaction Z-score,[6]; [13],0.207 ± 1
same,promoter activity interaction Z-score,[6]; [14],0.311 ± 0.35
same,promoter activity interaction Z-score,[6]; [15],-1.01 ± 0.066
same,promoter activity interaction Z-score,[6]; [16],0.539 ± 0.083
same,promoter activity interaction Z-score,[6]; [17],0.18 ± 0.021
same,promoter activity interaction Z-score,[6]; [18],0.0693 ± 0.34
same,promoter activity interaction Z-score,[6]; [19],0.0415 ± 0.077
same,promoter activity interaction Z-score,[6]; [20],0.218 ± 0.98
same,promoter activity interaction Z-score,[6]; [21],-0.252 ± 0.71
same,promoter activity interaction Z-score,[6]; [22],0.709 ± 0.36
